Data from publication PMC7862700, “An all-to-all approach to the identification of sequence-specific readers for epigenetic DNA modifications on cytosine”.

Assays:
Experiment in all cases: DAPPL (digital affinity profiling via proximity ligation, sequencing); 10 mM Tris-HCl pH 7.5, 50 mM NaCl, 1 mM DTT, 4% glycerol, room temperature, 30 min; GST-TFs on glutathione beads, 16-mer random dsDNA library, 0.1% formaldehyde crosslink after washing; high values mean tight binding
[1] = target: T1, FLI1 (Homo sapiens, UniProt Q01543 1-452); settings: protein: recombinant; tags: N-terminal GST; dsDNA, one strand shown
T1 sequence: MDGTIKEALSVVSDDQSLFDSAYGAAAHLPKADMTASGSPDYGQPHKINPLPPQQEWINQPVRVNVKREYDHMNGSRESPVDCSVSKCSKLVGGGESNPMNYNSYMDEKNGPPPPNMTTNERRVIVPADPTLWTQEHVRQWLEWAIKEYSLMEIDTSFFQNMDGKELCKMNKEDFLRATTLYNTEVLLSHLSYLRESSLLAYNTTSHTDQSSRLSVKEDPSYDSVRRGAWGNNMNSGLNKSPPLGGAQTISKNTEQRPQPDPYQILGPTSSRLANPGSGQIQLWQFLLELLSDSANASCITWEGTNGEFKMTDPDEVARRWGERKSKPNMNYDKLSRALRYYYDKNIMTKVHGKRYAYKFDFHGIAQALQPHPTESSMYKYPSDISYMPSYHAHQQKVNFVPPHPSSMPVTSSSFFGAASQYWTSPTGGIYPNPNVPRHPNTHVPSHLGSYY
How it was run: (§1)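 Each value of binding signal is a hexamer's read frequency for a factor divided by the same hexamer's frequency in the tag-only sample. Barcoded, bead-captured GST fusions of human transcription factors made in yeast were pooled with that sample and incubated with 200 nmole of a random double-stranded 16-mer DNA library in Tris/NaCl/DTT/glycerol buffer at room temperature for 30 min. Washing, 0.1% formaldehyde crosslinking, proximity ligation, PCR and Illumina NextSeq500 sequencing followed.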

[2] = target: T2, ELK1 (Homo sapiens, UniProt P19419 1-428); settings: protein: recombinant; tags: N-terminal GST; dsDNA, one strand shown
T2 sequence: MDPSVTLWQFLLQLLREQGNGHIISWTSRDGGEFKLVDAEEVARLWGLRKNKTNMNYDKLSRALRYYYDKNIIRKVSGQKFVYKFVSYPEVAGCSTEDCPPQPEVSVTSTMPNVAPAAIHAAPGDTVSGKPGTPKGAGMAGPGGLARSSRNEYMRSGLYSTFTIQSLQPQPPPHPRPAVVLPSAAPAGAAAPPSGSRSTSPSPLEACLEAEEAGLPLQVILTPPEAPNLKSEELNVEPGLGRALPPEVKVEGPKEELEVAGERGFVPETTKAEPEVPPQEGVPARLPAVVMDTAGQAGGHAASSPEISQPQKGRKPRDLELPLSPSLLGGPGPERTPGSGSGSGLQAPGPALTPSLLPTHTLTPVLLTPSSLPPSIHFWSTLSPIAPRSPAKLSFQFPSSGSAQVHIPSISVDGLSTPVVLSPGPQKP
How it was run: as §1

[3] = target: T3, GABPA (Homo sapiens, UniProt Q06546 1-454); settings: protein: recombinant; tags: N-terminal GST; dsDNA, one strand shown
T3 sequence: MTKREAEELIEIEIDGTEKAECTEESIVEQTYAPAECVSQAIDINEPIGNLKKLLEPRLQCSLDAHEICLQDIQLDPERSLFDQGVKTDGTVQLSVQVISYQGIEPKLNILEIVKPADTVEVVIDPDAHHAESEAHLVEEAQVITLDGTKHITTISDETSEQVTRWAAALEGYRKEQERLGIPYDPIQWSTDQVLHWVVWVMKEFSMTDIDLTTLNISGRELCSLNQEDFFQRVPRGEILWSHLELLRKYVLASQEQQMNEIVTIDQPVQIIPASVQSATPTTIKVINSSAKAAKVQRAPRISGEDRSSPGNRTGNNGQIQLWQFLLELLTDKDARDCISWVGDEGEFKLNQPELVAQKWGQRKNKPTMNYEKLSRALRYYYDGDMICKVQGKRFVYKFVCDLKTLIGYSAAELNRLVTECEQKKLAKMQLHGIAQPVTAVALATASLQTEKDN
How it was run: as §1

[4] = target: T4, ERG (Homo sapiens, UniProt P11308 1-479); settings: protein: recombinant; tags: N-terminal GST; dsDNA, one strand shown
T4 sequence: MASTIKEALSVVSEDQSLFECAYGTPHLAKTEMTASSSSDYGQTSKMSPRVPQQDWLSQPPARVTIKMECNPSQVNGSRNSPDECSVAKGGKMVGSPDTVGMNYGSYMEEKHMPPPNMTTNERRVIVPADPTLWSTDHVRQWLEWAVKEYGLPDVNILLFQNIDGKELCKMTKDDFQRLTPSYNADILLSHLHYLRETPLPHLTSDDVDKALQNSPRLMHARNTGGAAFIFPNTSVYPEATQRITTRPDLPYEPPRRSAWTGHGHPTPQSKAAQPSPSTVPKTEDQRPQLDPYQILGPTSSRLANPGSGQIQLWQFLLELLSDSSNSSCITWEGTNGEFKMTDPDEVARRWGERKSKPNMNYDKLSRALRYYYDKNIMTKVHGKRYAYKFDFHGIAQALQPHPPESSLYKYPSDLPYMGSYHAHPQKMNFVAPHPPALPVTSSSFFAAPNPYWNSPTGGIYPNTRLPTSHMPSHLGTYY
How it was run: as §1

[5] = target: ELF1 (Homo sapiens, UniProt P32519 1-619); settings: protein: recombinant; tags: N-terminal GST; dsDNA, one strand shown
ELF1, sequence (P32519 whole entry): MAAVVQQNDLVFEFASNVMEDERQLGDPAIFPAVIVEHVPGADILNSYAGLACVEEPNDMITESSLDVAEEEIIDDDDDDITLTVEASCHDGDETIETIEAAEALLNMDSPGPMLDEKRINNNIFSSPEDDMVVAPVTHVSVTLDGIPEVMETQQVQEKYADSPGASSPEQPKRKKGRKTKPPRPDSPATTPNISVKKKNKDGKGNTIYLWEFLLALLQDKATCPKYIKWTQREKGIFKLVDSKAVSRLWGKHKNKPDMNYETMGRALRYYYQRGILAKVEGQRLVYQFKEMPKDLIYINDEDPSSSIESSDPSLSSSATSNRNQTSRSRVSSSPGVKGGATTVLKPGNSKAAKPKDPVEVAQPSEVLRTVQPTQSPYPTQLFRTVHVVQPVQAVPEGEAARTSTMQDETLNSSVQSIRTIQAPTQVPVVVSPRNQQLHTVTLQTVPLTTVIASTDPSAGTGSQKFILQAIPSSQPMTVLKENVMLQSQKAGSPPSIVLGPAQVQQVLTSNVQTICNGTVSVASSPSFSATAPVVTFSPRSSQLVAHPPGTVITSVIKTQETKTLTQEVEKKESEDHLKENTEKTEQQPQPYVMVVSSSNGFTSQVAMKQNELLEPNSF
How it was run: as §1

[6] = target: T5, EHF (Homo sapiens, UniProt Q9NZC4 1-300); settings: protein: recombinant; tags: N-terminal GST; dsDNA, one strand shown
T5 sequence: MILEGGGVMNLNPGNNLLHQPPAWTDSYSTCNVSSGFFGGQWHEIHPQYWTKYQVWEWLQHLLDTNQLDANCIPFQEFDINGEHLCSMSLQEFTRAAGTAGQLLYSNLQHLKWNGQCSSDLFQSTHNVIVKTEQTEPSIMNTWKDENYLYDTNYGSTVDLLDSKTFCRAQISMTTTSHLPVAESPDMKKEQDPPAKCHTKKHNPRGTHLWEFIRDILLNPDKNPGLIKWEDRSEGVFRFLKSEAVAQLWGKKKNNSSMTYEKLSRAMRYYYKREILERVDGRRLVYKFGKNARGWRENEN
How it was run: as §1

[7] = target: SPI1 (Homo sapiens, UniProt P17947 1-270); settings: protein: recombinant; tags: N-terminal GST; dsDNA, one strand shown
How it was run: as §1

[8] = target: SPIB (Homo sapiens, UniProt Q01892 1-262); settings: protein: recombinant; tags: N-terminal GST; dsDNA, one strand shown
SPIB, sequence (Q01892 whole entry): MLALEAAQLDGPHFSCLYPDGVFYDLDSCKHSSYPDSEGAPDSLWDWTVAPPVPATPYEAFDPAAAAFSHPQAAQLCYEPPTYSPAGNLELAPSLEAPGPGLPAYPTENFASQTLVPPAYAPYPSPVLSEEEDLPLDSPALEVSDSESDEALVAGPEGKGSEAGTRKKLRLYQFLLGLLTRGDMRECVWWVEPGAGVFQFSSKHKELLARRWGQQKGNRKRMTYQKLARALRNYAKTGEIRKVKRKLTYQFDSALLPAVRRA
How it was run: as §1

[9] = target: T6, ELK3 (Homo sapiens, UniProt P41970 1-407); settings: protein: recombinant; tags: N-terminal GST; dsDNA, one strand shown
T6 sequence: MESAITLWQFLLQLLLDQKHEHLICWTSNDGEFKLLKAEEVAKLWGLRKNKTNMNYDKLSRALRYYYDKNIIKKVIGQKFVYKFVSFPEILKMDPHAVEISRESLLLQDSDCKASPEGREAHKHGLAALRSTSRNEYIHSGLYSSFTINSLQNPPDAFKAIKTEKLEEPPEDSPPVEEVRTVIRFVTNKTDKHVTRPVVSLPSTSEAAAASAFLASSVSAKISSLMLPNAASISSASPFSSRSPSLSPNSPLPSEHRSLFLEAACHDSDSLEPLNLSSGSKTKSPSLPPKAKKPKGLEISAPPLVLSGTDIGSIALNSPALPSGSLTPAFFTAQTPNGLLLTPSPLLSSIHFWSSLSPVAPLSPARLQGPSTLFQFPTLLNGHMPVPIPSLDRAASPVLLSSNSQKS
How it was run: as §1

[10] = target: T7, FEV (Homo sapiens, UniProt Q99581 1-238); settings: protein: recombinant; tags: N-terminal GST; dsDNA, one strand shown
T7 sequence: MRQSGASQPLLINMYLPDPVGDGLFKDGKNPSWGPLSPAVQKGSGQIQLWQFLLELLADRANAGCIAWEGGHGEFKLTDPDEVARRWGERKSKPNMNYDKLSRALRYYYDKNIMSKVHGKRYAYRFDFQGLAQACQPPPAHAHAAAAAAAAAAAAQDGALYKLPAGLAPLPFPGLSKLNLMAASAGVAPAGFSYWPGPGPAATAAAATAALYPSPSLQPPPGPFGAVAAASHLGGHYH
How it was run: as §1

[11] = target: ETV5 (Homo sapiens, UniProt P41161 1-510); settings: protein: recombinant; tags: N-terminal GST; dsDNA, one strand shown
ETV5, sequence (P41161 whole entry): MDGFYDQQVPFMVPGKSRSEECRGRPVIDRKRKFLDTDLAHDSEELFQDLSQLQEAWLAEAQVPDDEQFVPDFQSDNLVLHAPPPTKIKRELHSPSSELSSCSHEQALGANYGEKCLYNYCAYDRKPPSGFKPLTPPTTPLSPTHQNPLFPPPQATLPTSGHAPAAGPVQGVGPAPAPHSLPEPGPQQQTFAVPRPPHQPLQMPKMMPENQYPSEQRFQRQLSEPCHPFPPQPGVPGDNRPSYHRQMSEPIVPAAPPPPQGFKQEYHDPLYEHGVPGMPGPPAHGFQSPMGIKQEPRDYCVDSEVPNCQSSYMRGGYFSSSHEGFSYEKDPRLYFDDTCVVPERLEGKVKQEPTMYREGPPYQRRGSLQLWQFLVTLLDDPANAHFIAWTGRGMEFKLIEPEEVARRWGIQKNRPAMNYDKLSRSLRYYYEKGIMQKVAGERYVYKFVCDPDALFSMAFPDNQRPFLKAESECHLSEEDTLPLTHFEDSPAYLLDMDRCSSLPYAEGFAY
How it was run: as §1

[12] = target: HSF1 (Homo sapiens, UniProt Q00613 1-529); settings: protein: recombinant; tags: N-terminal GST; chain copies: 3; dsDNA, one strand shown
HSF1, sequence (Q00613 whole entry): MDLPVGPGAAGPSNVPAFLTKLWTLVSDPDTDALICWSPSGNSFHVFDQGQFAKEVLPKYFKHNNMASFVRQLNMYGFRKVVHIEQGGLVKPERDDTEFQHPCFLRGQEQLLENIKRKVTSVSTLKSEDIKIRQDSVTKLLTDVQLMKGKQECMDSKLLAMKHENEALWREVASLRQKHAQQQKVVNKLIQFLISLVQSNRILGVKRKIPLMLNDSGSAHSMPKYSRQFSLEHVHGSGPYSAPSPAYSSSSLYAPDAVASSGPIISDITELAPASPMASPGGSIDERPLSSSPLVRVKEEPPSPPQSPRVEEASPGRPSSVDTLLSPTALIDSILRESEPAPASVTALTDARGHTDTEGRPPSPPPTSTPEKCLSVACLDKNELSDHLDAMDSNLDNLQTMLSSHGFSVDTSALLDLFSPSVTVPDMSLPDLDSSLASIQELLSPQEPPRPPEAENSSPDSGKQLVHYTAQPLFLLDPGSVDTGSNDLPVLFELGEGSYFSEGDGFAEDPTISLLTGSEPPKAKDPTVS
How it was run: as §1

[13] = target: T8, SPIC (Homo sapiens, UniProt Q8N5J4 1-248); settings: protein: recombinant; tags: N-terminal GST; dsDNA, one strand shown
T8 sequence: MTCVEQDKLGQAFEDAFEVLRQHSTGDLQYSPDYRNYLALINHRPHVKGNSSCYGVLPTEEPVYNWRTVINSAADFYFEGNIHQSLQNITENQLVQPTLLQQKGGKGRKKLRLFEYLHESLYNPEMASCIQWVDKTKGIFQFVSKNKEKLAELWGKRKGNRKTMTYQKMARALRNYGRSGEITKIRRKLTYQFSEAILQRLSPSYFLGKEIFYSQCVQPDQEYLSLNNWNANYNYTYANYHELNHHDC
How it was run: as §1

[14] = target: ELF4 (Homo sapiens, UniProt Q99607 1-663); settings: protein: recombinant; tags: N-terminal GST; dsDNA, one strand shown
ELF4, sequence (Q99607 whole entry): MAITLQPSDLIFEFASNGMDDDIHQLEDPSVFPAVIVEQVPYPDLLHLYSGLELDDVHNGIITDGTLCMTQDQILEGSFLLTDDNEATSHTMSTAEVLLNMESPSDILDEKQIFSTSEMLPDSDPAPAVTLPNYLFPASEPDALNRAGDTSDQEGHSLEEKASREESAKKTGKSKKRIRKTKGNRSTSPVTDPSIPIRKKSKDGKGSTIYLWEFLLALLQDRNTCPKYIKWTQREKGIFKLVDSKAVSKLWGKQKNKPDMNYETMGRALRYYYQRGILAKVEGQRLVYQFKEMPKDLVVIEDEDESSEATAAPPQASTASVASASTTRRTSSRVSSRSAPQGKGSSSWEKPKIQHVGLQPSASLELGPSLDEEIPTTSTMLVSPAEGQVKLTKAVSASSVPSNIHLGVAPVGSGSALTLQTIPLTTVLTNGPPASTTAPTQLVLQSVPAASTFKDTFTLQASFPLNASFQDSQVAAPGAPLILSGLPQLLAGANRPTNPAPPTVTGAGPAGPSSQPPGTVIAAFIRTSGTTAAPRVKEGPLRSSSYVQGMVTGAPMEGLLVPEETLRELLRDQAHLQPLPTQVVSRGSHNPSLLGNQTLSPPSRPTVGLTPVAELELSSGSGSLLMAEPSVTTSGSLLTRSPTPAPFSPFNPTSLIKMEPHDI
How it was run: as §1

[15] = target: T9, ELK4 (Homo sapiens, UniProt P28324-2 1-405); settings: protein: recombinant; tags: N-terminal GST; dsDNA, one strand shown
T9 sequence: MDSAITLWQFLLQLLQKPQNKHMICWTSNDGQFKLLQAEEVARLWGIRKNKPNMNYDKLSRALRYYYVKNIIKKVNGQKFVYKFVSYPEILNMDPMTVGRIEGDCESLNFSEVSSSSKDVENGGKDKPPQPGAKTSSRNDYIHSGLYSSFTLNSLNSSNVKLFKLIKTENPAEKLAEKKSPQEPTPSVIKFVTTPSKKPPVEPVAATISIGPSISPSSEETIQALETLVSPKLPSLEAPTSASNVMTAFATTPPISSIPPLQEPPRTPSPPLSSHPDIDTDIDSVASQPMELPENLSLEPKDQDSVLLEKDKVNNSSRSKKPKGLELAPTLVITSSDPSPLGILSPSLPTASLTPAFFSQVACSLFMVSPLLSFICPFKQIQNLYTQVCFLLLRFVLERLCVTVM
How it was run: as §1

[16] = target: T10, ETV2 (Homo sapiens, UniProt O00321 1-342); settings: protein: recombinant; tags: N-terminal GST; dsDNA, one strand shown
T10 sequence: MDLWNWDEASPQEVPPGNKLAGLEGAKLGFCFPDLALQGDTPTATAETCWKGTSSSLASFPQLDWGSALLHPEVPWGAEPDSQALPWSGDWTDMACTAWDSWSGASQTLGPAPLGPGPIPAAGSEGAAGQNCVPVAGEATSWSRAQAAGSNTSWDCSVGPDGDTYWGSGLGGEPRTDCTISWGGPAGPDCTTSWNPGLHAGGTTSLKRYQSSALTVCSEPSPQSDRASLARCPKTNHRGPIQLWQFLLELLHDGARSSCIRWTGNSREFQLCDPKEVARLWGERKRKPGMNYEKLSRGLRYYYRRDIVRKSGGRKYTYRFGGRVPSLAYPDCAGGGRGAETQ
How it was run: as §1

[17] = target: T11, ELF3 (Homo sapiens, UniProt P78545 1-371); settings: protein: recombinant; tags: N-terminal GST; dsDNA, one strand shown
T11 sequence: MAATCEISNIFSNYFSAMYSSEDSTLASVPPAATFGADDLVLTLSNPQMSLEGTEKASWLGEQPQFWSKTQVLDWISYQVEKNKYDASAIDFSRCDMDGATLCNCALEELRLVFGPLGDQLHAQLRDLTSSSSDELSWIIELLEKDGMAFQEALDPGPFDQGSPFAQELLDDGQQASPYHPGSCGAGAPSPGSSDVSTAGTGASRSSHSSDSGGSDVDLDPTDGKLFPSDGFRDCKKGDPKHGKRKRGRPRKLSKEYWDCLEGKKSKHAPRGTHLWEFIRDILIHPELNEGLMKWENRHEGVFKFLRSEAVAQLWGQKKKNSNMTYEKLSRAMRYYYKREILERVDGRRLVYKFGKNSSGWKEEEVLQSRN
How it was run: as §1

[18] = target: CRX (Homo sapiens, UniProt O43186 1-299); settings: protein: recombinant; tags: N-terminal GST; dsDNA, one strand shown
CRX, sequence (O43186 whole entry): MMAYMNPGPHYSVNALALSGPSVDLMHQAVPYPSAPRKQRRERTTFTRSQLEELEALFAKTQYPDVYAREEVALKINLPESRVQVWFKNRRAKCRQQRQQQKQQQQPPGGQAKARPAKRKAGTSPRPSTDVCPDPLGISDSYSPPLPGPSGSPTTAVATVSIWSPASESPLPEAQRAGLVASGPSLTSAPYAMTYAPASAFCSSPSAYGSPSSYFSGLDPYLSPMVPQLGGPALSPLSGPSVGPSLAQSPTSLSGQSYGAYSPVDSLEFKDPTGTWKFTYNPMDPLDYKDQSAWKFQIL
How it was run: as §1

[19] = target: ETV1 (Homo sapiens, UniProt P50549 1-477); settings: protein: recombinant; tags: N-terminal GST; dsDNA, one strand shown
ETV1, sequence (P50549 whole entry): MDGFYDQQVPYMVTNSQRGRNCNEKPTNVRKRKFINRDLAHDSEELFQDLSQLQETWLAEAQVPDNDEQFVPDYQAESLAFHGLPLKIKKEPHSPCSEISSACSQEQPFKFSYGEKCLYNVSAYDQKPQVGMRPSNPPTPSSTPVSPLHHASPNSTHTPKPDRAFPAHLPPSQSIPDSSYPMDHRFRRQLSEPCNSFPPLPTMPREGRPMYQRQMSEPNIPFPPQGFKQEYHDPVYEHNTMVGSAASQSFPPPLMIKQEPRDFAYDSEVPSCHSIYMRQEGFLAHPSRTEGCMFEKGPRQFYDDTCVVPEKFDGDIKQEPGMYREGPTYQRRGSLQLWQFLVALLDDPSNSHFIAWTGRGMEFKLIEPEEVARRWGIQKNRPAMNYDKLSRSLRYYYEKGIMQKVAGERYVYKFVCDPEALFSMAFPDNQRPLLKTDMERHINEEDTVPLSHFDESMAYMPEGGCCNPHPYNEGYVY
How it was run: as §1

AACACA was tested, and the binding signal [1] was 1.32 fold enrichment (6-mer frequency, TF over GST control), the binding signal [2] was 1.32 fold enrichment (6-mer frequency, TF over GST control) and the binding signal [3] was 1.33 fold enrichment (6-mer frequency, TF over GST control). The binding signal [4] was 1.32 fold enrichment (6-mer frequency, TF over GST control), the binding signal [5] was 1.39 fold enrichment (6-mer frequency, TF over GST control) and the binding signal [6] was 1.38 fold enrichment (6-mer frequency, TF over GST control). For the same sequence, the binding signal [7] was 1.27 fold enrichment (6-mer frequency, TF over GST control), the binding signal [8] was 1.35 fold enrichment (6-mer frequency, TF over GST control) and the binding signal [9] was 1.26 fold enrichment (6-mer frequency, TF over GST control). For the same sequence, the binding signal [10] was 1.31 fold enrichment (6-mer frequency, TF over GST control), the binding signal [11] was 1.33 fold enrichment (6-mer frequency, TF over GST control) and the binding signal [12] was 1.13 fold enrichment (6-mer frequency, TF over GST control). For the same sequence, the binding signal [13] was 1.33 fold enrichment (6-mer frequency, TF over GST control), the binding signal [14] was 1.32 fold enrichment (6-mer frequency, TF over GST control) and the binding signal [15] was 1.42 fold enrichment (6-mer frequency, TF over GST control). For the same sequence, the binding signal [16] was 1.49 fold enrichment (6-mer frequency, TF over GST control), the binding signal [17] was 1.26 fold enrichment (6-mer frequency, TF over GST control) and the binding signal [18] was 1.1 fold enrichment (6-mer frequency, TF over GST control). For the same sequence, the binding signal [19] was 1.27 fold enrichment (6-mer frequency, TF over GST control).
